Source: PubChem BioAssay AID1159580 (chemical genetic matrix, 2015)
Among all 5,500 compounds or so, about 2,000 (36%) were called active. Inconclusive results (about 18%) are left out. No stated cut-off is given here; in the data, active means normalized growth mostly below about 0.91 (no sharp cut-off); inconclusive means no clear call, values can overlap the other calls; inactive means mostly above about 0.92. Some of the results follow.

Test: chemical genetic growth profiling, strain panel (AID 1159580);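 further: tested at 20 µM; growth read once vehicle control cultures reached saturation at 30 °C; 1 = growth at the plate median or of vehicle wells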
Settings: growth OD

Measured: normalized growth

C[N+]12CCC(CC1)C(OC(=O)C(O)(c1ccccc1)c1ccccc1)C2 (configuration not stated)
inactive: S. cerevisiae deletion strains, locus YJR075W, strain HOC1, stronger effect = lower value 0.982 | S. cerevisiae deletion strains, locus YKL009W, strain mrt4, stronger effect = lower value 0.998 | S. cerevisiae deletion strains, locus YKL068W, stronger effect = lower value 0.985 | S. cerevisiae deletion strains, locus YKL085W, strain MDH1 (second series), stronger effect = lower value 0.994 | S. cerevisiae deletion strains, locus YKL085W, strain MDH1, stronger effect = lower value 0.994 | S. cerevisiae deletion strains, locus YKL160W, strain elf1, stronger effect = lower value 0.962 | S. cerevisiae deletion strains, locus YKL190W, strain CNB1, stronger effect = lower value 1 | S. cerevisiae deletion strains, locus YKR001C, strain vps1, stronger effect = lower value 0.958 | S. cerevisiae deletion strains, locus YKR026C, strain gcn3, stronger effect = lower value 0.984 | S. cerevisiae deletion strains, locus YKR091W, strain srl3, stronger effect = lower value 0.972 | S. cerevisiae deletion strains, locus YLL001W, strain dnm1, stronger effect = lower value 0.922 | S. cerevisiae deletion strains, locus YLL026W, stronger effect = lower value 0.975 | S. cerevisiae deletion strains, locus YLL041C, strain sdh2, stronger effect = lower value 1 | S. cerevisiae deletion strains, locus YLR027C, strain aat2, stronger effect = lower value 0.977 | S. cerevisiae deletion strains, locus YLR039C, strain RIC1, stronger effect = lower value 1.02 | S. cerevisiae deletion strains, locus YLR058C, strain SHM2, stronger effect = lower value 0.985 | S. cerevisiae deletion strains, locus YLR102C, strain apc9, stronger effect = lower value 0.987 | S. cerevisiae deletion strains, locus YLR113W, strain HOG1, stronger effect = lower value 0.975 | S. cerevisiae deletion strains, locus YLR221C, strain rsa3, stronger effect = lower value 0.929 | S. cerevisiae deletion strains, locus YLR258W, strain gsy2, stronger effect = lower value 0.979 | S. cerevisiae deletion strains, locus YLR262C, strain YPT6 (second series), stronger effect = lower value 0.955 | S. cerevisiae deletion strains, locus YLR262C, strain YPT6, stronger effect = lower value 1 | S. cerevisiae deletion strains, locus YLR268W, strain sec22, stronger effect = lower value 0.906 | S. cerevisiae deletion strains, locus YLR320W, strain mms22, stronger effect = lower value 0.952 | S. cerevisiae deletion strains, locus YLR330W, strain CHS5, stronger effect = lower value 0.995 | S. cerevisiae deletion strains, locus YLR342W, strain FKS1 (second series), stronger effect = lower value 1.01 | S. cerevisiae deletion strains, locus YLR342W, strain FKS1, stronger effect = lower value 0.989 | S. cerevisiae deletion strains, locus YLR357W, strain rsc2, stronger effect = lower value 0.983 | S. cerevisiae deletion strains, locus YLR370C, strain arc18, stronger effect = lower value 0.966 | S. cerevisiae deletion strains, locus YLR371W, strain rom2, stronger effect = lower value 0.977 | S. cerevisiae deletion strains, locus YLR384C, strain iki3, stronger effect = lower value 0.985 | S. cerevisiae deletion strains, locus YLR418C, strain cdc73, stronger effect = lower value 0.955 | S. cerevisiae deletion strains, locus YML016C, strain PPZ1, stronger effect = lower value 0.989 | S. cerevisiae deletion strains, locus YML032C, strain rad52, stronger effect = lower value 0.96 | S. cerevisiae deletion strains, locus YML120C, strain ndi1, stronger effect = lower value 0.939 | S. cerevisiae deletion strains, locus YML124C, strain tub3, stronger effect = lower value 0.985 | S. cerevisiae deletion strains, locus YMR058W, strain fet3, stronger effect = lower value 0.981 | S. cerevisiae deletion strains, locus YMR078C, strain ctf18, stronger effect = lower value 0.977 | S. cerevisiae deletion strains, locus YMR125W, strain sto1, stronger effect = lower value 0.924 | S. cerevisiae deletion strains, locus YMR129W, stronger effect = lower value 1.01 | S. cerevisiae deletion strains, locus YMR205C, strain PFK2, stronger effect = lower value 0.948 | S. cerevisiae deletion strains, locus YMR223W, strain ubp8, stronger effect = lower value 1.01 | S. cerevisiae deletion strains, locus YMR231W, strain pep5, stronger effect = lower value 1 | S. cerevisiae deletion strains, locus YMR263W, strain SAP30, stronger effect = lower value 0.985 | S. cerevisiae deletion strains, locus YMR307W, strain GAS1, stronger effect = lower value 1 | S. cerevisiae deletion strains, locus YNL067W, strain RPL9B, stronger effect = lower value 0.978 | S. cerevisiae deletion strains, locus YNL071W, strain lat1, stronger effect = lower value 1 | S. cerevisiae deletion strains, locus YNL128W, strain TEP1, stronger effect = lower value 0.998 | S. cerevisiae deletion strains, locus YNL153C, strain GIM3, stronger effect = lower value 0.98 | S. cerevisiae deletion strains, locus YNL183C, strain NPR1, stronger effect = lower value 0.932 | S. cerevisiae deletion strains, locus YNL209W, strain ssb2, stronger effect = lower value 0.978 | S. cerevisiae deletion strains, locus YNL233W, strain BNI4, stronger effect = lower value 0.978 | S. cerevisiae deletion strains, locus YNL248C, strain rpa49, stronger effect = lower value 0.984 | S. cerevisiae deletion strains, locus YNL250W, strain rad50, stronger effect = lower value 0.985 | S. cerevisiae deletion strains, locus YNL271C, strain bni1, stronger effect = lower value 0.974 | S. cerevisiae deletion strains, locus YNL298W, strain CLA4, stronger effect = lower value 0.984 | S. cerevisiae deletion strains, locus YNL307C, strain MCK1, stronger effect = lower value 0.969 | S. cerevisiae deletion strains, locus YNL322C, strain KRE1 (second series), stronger effect = lower value 0.966 | S. cerevisiae deletion strains, locus YNL322C, strain KRE1, stronger effect = lower value 0.998 | S. cerevisiae deletion strains, locus YNR049C, strain mso1, stronger effect = lower value 0.973 | S. cerevisiae deletion strains, locus YNR052C, strain pop2, stronger effect = lower value 0.986 | S. cerevisiae deletion strains, locus YOL006C, strain TOP1, stronger effect = lower value 0.965 | S. cerevisiae deletion strains, locus YOL012C, strain htz1 0.92 | S. cerevisiae deletion strains, locus YOL147C, strain pex11, stronger effect = lower value 0.985 | S. cerevisiae deletion strains, locus YOR001W, strain rrp6, stronger effect = lower value 1.04 | S. cerevisiae deletion strains, locus YOR061W, strain CKA2, stronger effect = lower value 0.99 | S. cerevisiae deletion strains, locus YOR069W, strain VPS5, stronger effect = lower value 0.986 | S. cerevisiae deletion strains, locus YOR070C, strain gyp1, stronger effect = lower value 0.985 | S. cerevisiae deletion strains, locus YOR080W, strain dia2, stronger effect = lower value 0.97 | S. cerevisiae deletion strains, locus YOR083W, strain WHI5, stronger effect = lower value 0.965 | S. cerevisiae deletion strains, locus YOR106W, strain vam3, stronger effect = lower value 0.951 | S. cerevisiae deletion strains, locus YOR136W, strain idh2, stronger effect = lower value 0.979 | S. cerevisiae deletion strains, locus YOR144C, strain elg1, stronger effect = lower value 0.984 | S. cerevisiae deletion strains, locus YOR184W, strain ser1, stronger effect = lower value 0.96 | S. cerevisiae deletion strains, locus YOR231W, strain MKK1, stronger effect = lower value 0.98 | S. cerevisiae deletion strains, locus YOR265W, strain rbl2, stronger effect = lower value 0.986 | S. cerevisiae deletion strains, locus YOR270C, strain vph1, stronger effect = lower value 0.995 | S. cerevisiae deletion strains, locus YOR290C, strain snf2, stronger effect = lower value 0.966 | S. cerevisiae deletion strains, locus YOR316C, strain cot1, stronger effect = lower value 0.975 | S. cerevisiae deletion strains, locus YPL051W, strain arl3, stronger effect = lower value 0.987 | S. cerevisiae deletion strains, locus YPL055C, strain LGE1, stronger effect = lower value 0.992 | S. cerevisiae deletion strains, locus YPL078C, strain atp4, stronger effect = lower value 0.958 | S. cerevisiae deletion strains, locus YPL106C, strain sse1, stronger effect = lower value 0.94 | S. cerevisiae deletion strains, locus YPL240C, strain hsp82, stronger effect = lower value 0.996 | S. cerevisiae deletion strains, locus YPL241C, strain CIN2, stronger effect = lower value 0.996 | S. cerevisiae deletion strains, locus YPL256C, strain CLN2, stronger effect = lower value 0.959 | S. cerevisiae deletion strains, locus YPR119W, strain clb2, stronger effect = lower value 0.983 | S. cerevisiae deletion strains, locus YPR141C, strain kar3, stronger effect = lower value 0.967 | S. cerevisiae deletion strains, locus YPR163C, strain tif3, stronger effect = lower value 0.973 | S. cerevisiae deletion strains, locus YPR167C, strain met16, stronger effect = lower value 0.978 | S. cerevisiae deletion strains, strain wtn01, stronger effect = lower value 0.964 | S. cerevisiae strains, strain wild type, stronger effect = lower value 0.992
